An excerpt weighted towards active compounds, which were near 0.93% of everything screened.
MMP-13 inhibitor: MMP13 (human) collagenase inhibition. AID 570. inhibition, % at 4 µM. MMP-13 fTHP FRET cleavage, Mca fluorescence. 0.07% of 65,000 active;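 active = inhibition above the mean of compound-free control plate wells plus 3 SD, cut at about 14% in these data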
MKP-1 inh: inhibitors of human MKP-1 phosphatase; P28562; recombinant MKP-1, OMFP hydrolysis fluorescence; inhibition, %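 (compounds tested at a single concentration somewhere between 10 and 100 µM)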; 0.15% of 65,000 active; AID 374;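 active = inhibition above about 50%, limit read from the data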
Target sequence (P28562 whole entry, looked up): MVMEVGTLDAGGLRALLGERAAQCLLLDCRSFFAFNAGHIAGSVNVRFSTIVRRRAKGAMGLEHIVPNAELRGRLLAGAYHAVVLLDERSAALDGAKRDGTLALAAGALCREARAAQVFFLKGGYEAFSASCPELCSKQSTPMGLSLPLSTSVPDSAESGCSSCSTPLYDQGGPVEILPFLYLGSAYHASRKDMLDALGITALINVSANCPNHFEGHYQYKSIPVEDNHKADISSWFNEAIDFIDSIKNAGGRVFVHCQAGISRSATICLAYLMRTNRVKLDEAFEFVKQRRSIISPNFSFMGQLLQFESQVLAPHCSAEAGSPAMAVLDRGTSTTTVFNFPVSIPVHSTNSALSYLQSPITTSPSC
WNV protease inh: blocks West Nile virus NS2B-NS3 protease activity; P06935; WNV NS2B-NS3 protease, fluorogenic substrate Ex360/Em465; hits give low values; z-score (test concentration not listed); 0.18% of 65,000 active; AID 577; in the data active = z-score below about -3
Cdc25B inh: human M-phase inducer phosphatase 2 inhibition. P30305. recombinant Cdc25B, OMFP fluorescence Ex485/Em525. inhibition, %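 (compounds tested at 10 µM final in the well)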. 0.1% of 65,000 active; in the data active = inhibition above about 50%
BAP1 inh: human BAP1 deubiquitinase inhibition; calls only at 20 µM; Q92560; recombinant BAP1, Ub-AMC hydrolysis fluorescence kinetic; hits give low values; 0.48% of 72,000 active;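 active = activity remaining at or below 50% of control, provided the compound also passes the data quality filters; inactive = the rest, including low values that fail the filters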
A number is an active result; - = inactive; . = no result given; + = active, no number.

SMILES	MMP-13 inhibitor	MKP-1 inh	WNV protease inh	Cdc25B inh	BAP1 inh
O=[N+]([O-])c1cc(C(F)(F)F)ccc1N1CCN(c2ccc(C(F)(F)F)cc2[N+](=O)[O-])CC1	.	.	.	.	-
COc1ccccc1C(=O)Nc1c(C)n(C)n(-c2ccccc2)c1=O	-	-	-	-	-
CCCC(=O)Nc1ccc(NC(=O)C23CC4CC(CC(C4)C2)C3)cn1	-	-	-4.8	-	-
CCN(CC)C(=O)c1sc(NC(=O)Cc2cccs2)c(C#N)c1C	-	-	-4.4	-	-
CCOc1ccc2c(c1)nc1n2C(=O)CC(c2ccccc2)S1 (configuration not stated)	.	.	.	.	-
O=C(O)C1=CC(=C(c2ccc(O)c(C(=O)O)c2)c2ccc(O)c(C(=O)O)c2)C=CC1=O	.	.	.	.	+
COc1cc(NC(=O)c2cc3ccccc3o2)c(OC)cc1Cl	-	-	-	-	-
CCN(CC(=O)Nc1ccccc1OC)C(=O)C1CC2C=CC1C2 (configuration not stated)	-	-	-7.5	-	-
Cc1cc(Cl)c2c(c1)[C@]1(C(=O)N2)[C@@H]2C(=O)N(Cc3ccccc3)C(=O)[C@@H]2[C@@H]2CCCN21	-	-	-	-	-
CC(CCc1ccccc1)NC(=O)c1nnc(Cc2ccc(F)cc2)o1 (configuration not stated)	-	-	-	-	-
CN(Cc1ccccc1)Cc1c(O)ccc2c(=O)c(Oc3ccccc3Br)c(C(F)(F)F)oc12	.	.	.	.	-
COc1ccc(-c2cn3c(C)c(C(=O)N4CCc5ccccc5C4)sc3n2)cc1	-	-	-	-	+
CCCNc1c(N)cc(C(F)(F)F)cc1[N+](=O)[O-]	.	.	.	.	-
CCN1CCN(c2nc3c(c(=O)[nH]c(=O)n3C)n2CCCSc2ncccn2)CC1	-	-	-3.8	-	-
Cc1ccc(Oc2cc(C)nc(-c3ccccc3O)n2)cc1	-	-	-	-	-
CC(C)c1ccc(-c2c(C#N)c(N)nc3sc(C(=O)c4ccccc4)c(N)c23)cc1	.	.	.	.	-
COc1ccccc1-n1c(C)nnc1SCC(=O)Nc1cc(C)cc(C)c1	-	-	-9.1	-	-
CC(C)NCc1c(O)c(Br)cc2oc3c(c12)CCCC3	-	-	-4	-	-
COC(=O)CCC(=O)Oc1ccc(OC(=O)CCC(=O)OC)cc1	.	56	-	59	.
C(=Cc1ncccn1)c1ccccc1	.	.	.	.	-
COc1ccc2cc(C(=O)Nc3ccccc3)c(=Nc3ccc(F)cc3)oc2c1	.	.	.	.	-
COc1ccc(OCc2nn3c(-c4cccc(OC)c4)nnc3s2)cc1	16	-	-	-	-
Cc1sc2nc3c4ccccc4c(NCc4ccco4)nn3c(=O)c2c1C	-	-	-3.3	-	-
CCOC(=O)C1=C(N)n2c(s/c(=C/c3ccco3)c2=O)=C(C(=O)OC)C1c1ccco1 (configuration not stated)	14	-	-	-	-
Cc1nn(-c2ccccc2)c2sc(C(=O)O)cc12	-	-	-	102	-
SMILES	MMP-13 inhibitor	MKP-1 inh	WNV protease inh	Cdc25B inh	BAP1 inh
CC(C)C(c1nnnn1Cc1ccccc1)N(Cc1ccco1)Cc1cccs1 (configuration not stated)	-	-	-	-	-
Nc1c(S(=O)(=O)O)cc(Nc2ccc(Nc3nc(Cl)nc(Nc4ccc(S(=O)(=O)O)cc4)n3)c(S(=O)(=O)O)c2)c2c1C(=O)c1ccccc1C2=O	.	.	.	.	+
CCc1nc(N2CCCCC2)c2oc3ccccc3c2n1	-	-	-	-	-
CC(Nc1ncnc2nc[nH]c12)c1ccccc1 (configuration not stated)	-	-	-	66	-
C=CCn1c(SCCCC)nc(O)cc1=O	-	-	-	-	-
Nc1cc(OC(=O)c2cccs2)nn1S(=O)(=O)c1ccc(F)cc1	-	-	-5.3	-	-
COc1ccc(Cc2nnc(NC(=O)Cc3cccs3)s2)cc1OC	-	-	-	-	+
Cc1nn(-c2ccccc2)c2sc(C(=O)OC3CCOC3=O)cc12 (configuration not stated)	-	-	-3.5	-	-
OC(CNCCCN1CCCCC1)COc1ccccc1 (configuration not stated)	-	-	-6	-	-
Cc1cccc(Oc2cc(NC(=O)c3cccc(Cl)c3)cc([N+](=O)[O-])c2)c1	.	.	.	.	-
Cc1ccc(NC(=O)C2CCN(S(=O)(=O)c3cccc4nonc34)CC2)nc1	-	-	-4.8	-	-
Cc1cc(C)cc(NC(=O)Cn2c3ccccc3c(=O)c3ccccc32)c1	.	.	.	.	-
CNC(=O)c1nnc(Cc2ccc(F)cc2)o1	-	-	-3.1	-	-
COc1ccc(OCc2nn3c(-c4ccco4)nnc3s2)cc1	-	-	-	-	-

Screening data from PubChem.
